Mot1-301 SUMO: inhibitors of SUMOylation pathway: yeast Mot1-301 growth rescue | S. cerevisiae Mot1-301 growth rescue, ATP luminescence, 38.5C; percent above DMSO median, 100 means doubled | growth rescue, % at 18.8 µM | 1% of 320,000 active | AID 2716;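 active = every valid replicate shows activation above 250% relative to neutral control wells; inactive = the rest, any valid replicate at or below 250%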
SKN-1 inh: C. elegans SKN-1 inhibition. C. elegans VP596 Pgst-4::GFP/RFP ratio, acrylamide-induced, 24 h. inhibition, % at 21.8 µM. 0.49% of 360,000 active;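 active = interference check ratio from 0.5 to 1.5 plus GFP to RFP signal ratio inhibition reaching or exceeding a fixed threshold, cut at about 30% in these data, passing the limit was not always enough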
sPLA2-III inh: Inhibits HGIII-sPLA2 liposome hydrolysis, primary screen. QFRET BODIPY PC-A2 liposome hydrolysis, fluorescence. inhibition, % at 12.2 µM. 0.56% of 370,000 active;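 active = inhibition above mean plus 3 SD of compounds lying within the high and low control bounds, cut at about 19% in these data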
Target sequence (Q9NZ20 whole entry, looked up): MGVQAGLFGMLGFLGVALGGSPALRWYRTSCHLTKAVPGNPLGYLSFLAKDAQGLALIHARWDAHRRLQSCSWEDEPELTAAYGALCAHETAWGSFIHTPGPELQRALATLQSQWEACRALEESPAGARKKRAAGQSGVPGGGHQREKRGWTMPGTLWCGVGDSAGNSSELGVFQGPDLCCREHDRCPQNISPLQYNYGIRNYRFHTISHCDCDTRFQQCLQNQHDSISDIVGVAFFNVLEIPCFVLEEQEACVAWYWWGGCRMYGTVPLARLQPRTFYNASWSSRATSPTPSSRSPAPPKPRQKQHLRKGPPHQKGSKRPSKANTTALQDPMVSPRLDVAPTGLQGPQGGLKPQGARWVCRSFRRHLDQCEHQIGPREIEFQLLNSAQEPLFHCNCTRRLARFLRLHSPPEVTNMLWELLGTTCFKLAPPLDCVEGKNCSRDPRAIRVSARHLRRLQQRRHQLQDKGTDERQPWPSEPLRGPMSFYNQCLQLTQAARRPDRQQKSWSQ
Efflux pump mplx: inhibitors of Candida antifungal efflux pumps expressed in yeast; S. cerevisiae Candida pump triplex, Nile Red efflux; inhibition, % at 10 µM; 0.44% of 330,000 active; AID 485275;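 active = plate passing quality check with inhibition over a set limit, or well fluorescence over plate mean plus 4 SD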;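 note: Nile Red retained in pooled yeast measured as flow cytometry median fluorescence; higher means more Nile Red kept so more efflux inhibition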
Mot1 SUMO dose: SUMO pathway inhibitors in yeast Mot1-301 growth | growth activity, percent, % at 42 µM | shares compounds with Mot1-301 SUMO | S. cerevisiae Mot1-301 galactose growth, ATP luminescence, 24 h; -100 = growth of slx-deleted rescue strain | 2,300 tested, under 10 active;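 active = Signal drops as the depositor expects, and the fitted half-maximal dose is no more than ten times the top valid tested dose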;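 note: more negative values mean stronger growth rescue toward the control strain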
Numbers stand for hits; i = inactive; nt = no result shown; + = active, no number. The list is not random: actives were taken first. Their share in the collection is about 2.2%.

SMILES	Mot1-301 SUMO	SKN-1 inh	sPLA2-III inh	Efflux pump mplx	Mot1 SUMO dose
Nc1ccc(Oc2ccccc2-c2ccccc2)cc1	446	i	i	i	i
COC(=O)c1cc2c(c3c4cc(F)ccc4n(C(=O)c4ccccc4)c13)C(=O)N(C1CCCCC1)C2	nt	nt	i	nt	nt
COC(=O)c1ccc(C(=O)N2CCCC(N3CCN(c4ccc(F)cc4)CC3)C2)nc1 (centres undefined)	i	i	i	i	nt
CCOC(=O)c1cc(C)n(Cc2cccc(OC)c2OC)c1C	i	i	i	i	nt
COc1ccc2cc(CN(CCc3ccccc3)Cc3nnnn3Cc3ccco3)c(=O)[nH]c2c1	i	i	i	i	nt
O=C(Nc1ccc(Cl)cc1Cl)c1cccc(N2C(=O)C=CC2=O)c1	550	i	23	i	i
CCn1cc(C(=O)N2CCN(c3ccc(OC)cc3)CC2)c(=O)c2cc(S(=O)(=O)N3CCOCC3)ccc21	798	i	i	i	i
O=C(CSc1nnc(CNC(=O)c2c(F)cccc2F)o1)NCCc1ccccc1	i	i	i	i	nt
CCN1CCN(Cc2c(O)ccc3c(=O)c(-c4ccccc4OC)coc23)CC1	i	i	i	i	nt
O=C(NCc1ccc(C(F)(F)F)cc1)c1ccc(-c2ccc(F)c(F)c2)c2ccoc12	nt	i	i	nt	nt
Cc1ccc2c(c1)C(c1ccccc1)N(C(=O)c1ccc(Br)o1)CC(=O)N2 (centres undefined)	i	i	i	i	nt
COc1ccc(-n2c(C)cc(C(=O)CN3C(=O)NC4(CCCc5sccc54)C3=O)c2C)cc1 (centres undefined)	+	i	i	i	i
CN(C(=O)CN1CCN(c2cc(-c3ccc(-c4ccccc4)cc3)ncn2)CC1)c1ccccc1	nt	i	i	nt	nt
O=C(COc1ccc(F)cc1)NNC(=O)Cn1ccc(C(F)(F)F)n1	i	i	i	i	nt
CCCn1c(=O)c2ccccc2n2c(SCC(=O)N3CCc4ccccc4C3)nnc12	433	i	i	i	i
COCC(=O)Nc1ccc(Br)cc1C	i	i	i	i	nt
COc1ccc(NC(=O)C(c2ccccc2)N2CCN(c3ccccn3)CC2)cc1Cl (centres undefined)	755	i	i	i	i
O=C(C1CCCN(S(=O)(=O)c2cnc[nH]2)C1)N1CCN(c2ccc(Cl)cc2)CC1 (centres undefined)	532	i	i	i	i
Cn1c(CC(=O)Nc2ccccc2)nnc1SCC(=O)Nc1ccc(N2CCOCC2)cc1	i	i	i	i	nt
O=C(NC1CC1)c1ccccc1	nt	i	i	nt	nt
C[C@H](NC(=O)[C@@H]1CCCN1C(=O)[C@@H]1CCCN1C(=O)OC(C)(C)C)c1ccccc1	nt	i	i	nt	nt
O=C(CCNC(=O)c1ccccc1)Nc1cccnc1	455	i	i	i	i
O=c1[nH]c(=O)n(C2CCCO2)cc1Br (centres undefined)	678	i	i	i	i
CCC(C)N(C(=O)c1ccc(CNC(=O)c2cccc(Br)c2)cc1)C(C)CC (centres undefined)	nt	nt	i	nt	nt
O=C(N[C@H](C(=O)N1CCC[C@H]1C(=O)NCc1ccccc1)C1CCCCC1)c1ccc(Cl)c(Cl)c1	nt	nt	i	nt	nt
SMILES	Mot1-301 SUMO	SKN-1 inh	sPLA2-III inh	Efflux pump mplx	Mot1 SUMO dose
Cc1ccc(COc2ccsc2C(=O)NN)cc1	i	i	i	i	nt
COc1cccc(/C=N/NC(=O)CNC(=O)c2ccco2)c1O	400	i	i	i	i
COc1ccc(-c2nnc(SCC(=O)N3CCCCC3)o2)cc1	542	i	i	i	i
CN(c1cccnc1)c1ncnc2[nH]ncc12	+	i	i	i	i
COc1ccc(/C=N\Nc2ccc([N+](=O)[O-])cc2)c(C(=O)O)c1OC	455	i	i	i	i
C/C=C/C=C/C(=O)c1cc(C)c(OC(=O)CNC(=O)OC(C)(C)C)c(C)c1O	nt	nt	i	nt	nt
CCCn1c(SC(C)C(=O)NCC2CCCO2)nc2sc(CC)cc2c1=O (centres undefined)	466	i	i	i	i
CCN1CCCC1CN(Cc1cc2ccc(C)cc2[nH]c1=O)C(=S)Nc1ccccc1C(=O)OC (centres undefined)	+	i	i	i	i
CC(C)C(=O)Nc1ccc(NC(=S)NC(=O)c2ccccc2F)cc1	495	i	i	i	i
CC1CCCCC12NC(=O)N(CC(=O)N1CCN(C(=O)c3ccco3)CC1)C2=O (centres undefined)	i	i	i	i	nt
COc1cccc(N(CC(=O)NC2CCCCC2)C(=O)CCCC(=O)Nc2ccccn2)c1	i	i	i	i	nt
Cc1ccc(NC(=O)C(=O)NCc2ccc(/C=C(/C#N)C(=O)NCc3cccnc3)o2)cc1	i	i	i	i	nt
O=C(/C=C/NNC(=O)c1ccc(Br)cc1)c1ccccc1	399	i	i	i	i
Cc1ccc(C(=O)Nc2ccc3c(c2)OCCO3)c(Cl)c1	408	i	i	i	i
COC(=O)C1=C(C)N(Cc2ccc(Cl)cc2)C(=S)NC1c1ccc(Br)cc1 (centres undefined)	nt	nt	i	nt	nt
O=C(Nc1ccc(Cl)cc1Cl)NC1CCCC1	i	i	i	i	nt
Cc1cccc(NC(=O)CNC(=O)[C@@H](Cc2ccccc2)NC(=O)[C@H]2O[C@@H](n3ccc(=O)[nH]c3=O)[C@H](O)[C@@H]2O)c1C	nt	nt	i	nt	nt
CC(C)(C=O)Cc1cc(C(C)(C)C)c(O)c(C(C)(C)C)c1	i	i	i	i	nt
Cc1ccc(S(=O)(=O)N2[C@@H](c3ccccc3)C(C(=O)O)=CC[C@H]2c2ccc(Cl)cc2)cc1	377	i	i	i	i
Cc1cc2c(C)ccc(C)c2nc1SCC(=O)c1cccs1	591	i	i	i	i
CCC(=O)N1CCN(c2ccc(NC(=O)c3ccc4c(c3)OCCO4)cc2)CC1	nt	i	i	i	nt
COCCN(C(=O)CSc1nnc(-c2ccc(C)cc2)n1N)c1c(N)n(Cc2ccccc2)c(=O)[nH]c1=O	516	i	i	i	i
O=C(C(c1ccccc1)N1CCOCC1)N1CCOCC1 (centres undefined)	i	i	i	i	nt
COc1ccc(NC(=O)c2ccc(COc3ccccc3OC)o2)cc1OC	476	i	i	i	i
Cc1cccc2nc3ccccc3cc12	576	i	i	i	i
SMILES	Mot1-301 SUMO	SKN-1 inh	sPLA2-III inh	Efflux pump mplx	Mot1 SUMO dose
CCOc1ccc(OCC)c(NC(=O)C2COc3ccccc3O2)c1 (centres undefined)	824	i	i	i	i
CC1CCN(c2ccc(NC(=O)C3CCCN3S(=O)(=O)c3ccc(F)cc3)cc2)CC1 (centres undefined)	i	i	i	i	nt
COc1cc([C@@H]2CC=C(C(=O)O)[C@H](c3ccccc3F)N2S(=O)(=O)c2ccc(C)cc2)cc(OC)c1OC	662	i	i	i	i
CCOc1ccc(-n2c(SCc3ccc(C#N)cc3)nnc2-c2ccco2)cc1	nt	nt	i	nt	nt
CCN(CC)CCC(=O)Nc1cccc2c1C(=O)c1ccccc1C2=O	i	i	i	i	nt
COCCn1c(SCc2ccc(Cl)cc2)nc2c1c(=O)[nH]c(=O)n2C	+	i	i	i	i

Source: PubChem BioAssay
